# Assay results from PubChem BioAssay.
# Active and inactive are the calls of the source. Unless noted, no rule for the calls is given here.
# Experiments:
# [1] = A549 cell viability effects, profiling panel, calcein-AM fluorescence, 48 h, basal (AID 1162); settings: higher = more signal; also: test concentration not given here
# [2] = adipocyte viability effects, profiling panel, cell-based, 3T3-L1 adipocytes, calcein-AM fluorescence, 48 h, basal (AID 1163); settings: 3T3-L1 adipocytes viability, higher = more signal; also: test concentration not given here
# [3] = HepG2 cell viability effects, profiling panel, calcein-AM fluorescence, 48 h, basal (AID 1164); settings: higher = more signal; also: test concentration not given here
# [4] = MM1S cell viability effects, profiling panel, calcein-AM fluorescence, 48 h, basal (AID 1165); settings: higher = more signal;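 also: viability of MM1S multiple myeloma cells under basal unstimulated conditions; test concentration not given here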
# [5] = basal RPMI8226 viability, no added stimulus, profiling panel, cell-based, calcein-AM fluorescence, 48 h, PK04 Diversity Set (AID 1166); settings: RPMI8226 myeloma viability, higher = more signal;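 also: cells grown under basal conditions without added stimulus; test concentration not given here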
# [6] = basal HepG2 mitochondrial membrane potential changes, profiling panel, cell-based, JC-1 fluorescence, 24 h, 100 nL compound (AID 1167); settings: higher = more signal; also: test concentration not given here
# [7] = basal 3T3-L1 adipocyte mitochondrial potential changes, profiling panel, cell-based, JC-1 fluorescence, 3T3-L1 adipocytes, 24 h, 100 nL compound (AID 1168); settings: JC-1 mitochondrial fluorescence, higher = more signal, called active from +8 up or from −8 down; also: test concentration not given here
# [8] = basal RPMI8226 mitochondrial membrane potential changes, profiling panel, cell-based, JC-1 fluorescence, 24 h, 100 nL compound (AID 1169); settings: RPMI8226 myeloma, JC-1 mitochondrial potential fluorescence, higher = more signal; also: test concentration not given here
# [9] = basal MM1S mitochondrial membrane potential changes, profiling panel, cell-based, JC-1 fluorescence, 24 h, 100 nL compound (AID 1170); settings: higher = more signal; also: test concentration not given here
# [10] = A549 lung cancer cell viability effects, profiling panel, resazurin fluorescence, 24 h, PK04 Diversity Set (AID 1171); settings: higher = more signal, called active from +8 up or from −8 down; also: test concentration not given here
# [11] = HepG2 liver cancer cell viability effects, profiling panel, resazurin fluorescence, 24 h, PK04 Diversity Set (AID 1172); settings: higher = more signal; also: test concentration not given here
# [12] = basal S. cerevisiae growth modulation, no modifier, primary screen, OD600, strain BY4716, 24 h, basal condition (AID 1173); settings: OD600, 24 h, higher = more signal, called active from +8 up or from −8 down
# [13] = MM1S myeloma cell viability, profiling panel, resazurin fluorescence, basal, 24 h, PK04 Diversity Set (AID 1174); settings: higher = more signal, called active from +8 up or from −8 down;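 also: MM1S multiple myeloma cell line; test concentration not given here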
# [14] = target: Dihydroorotate dehydrogenase (quinone), mitochondrial (Plasmodium falciparum (isolate 3D7)) (UniProt Q08210); assay: PfDHODH enzyme inhibitors, primary screen, biochemical, C-terminal His tag, absorbance 600 nm (AID 1175); settings: DCIP absorbance 600 nm, higher = more signal, called active from +8 up or from −8 down;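 also: recombinant parasite enzyme with a five histidine tag at its C terminus; test concentration not given here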
# [15] = P. aeruginosa biofilm formation inhibitors, primary screen, strain PAO1, LB-PBS medium, absorbance 600 nm (AID 1176); also: test concentration not given here; settings: P. aeruginosa PAO1 growth/biofilm, A600, 12 h; higher = more signal
# [16] = S. cerevisiae RM11-1a growth modifiers, primary screen, strain RM11-1a, OD600, basal, 24 h (AID 1177); settings: OD600, 24 h, higher = more signal, called active from +8 up or from −8 down;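 also: cultures grown under basal conditions with no added stressor; test concentration not given here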
# [17] = E. coli acrAB mutant growth effects, primary screen, E. coli filamentation inducers, strain DRC39, OD650, 24 h (AID 1178); settings: higher = more signal, called active from +8 up or from −8 down;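 also: growth measured as culture turbidity by optical density at 650 nm; test concentration not given here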
# [18] = E. coli acrAB mutant growth effects, primary screen, E. coli filamentation inducers, strain DRC39, OD650, 48 h (AID 1179);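 also: screen aims at cell division blockers that make cells filament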; settings: E. coli DRC39 delta-acrAB growth, higher = more signal, called active from +8 up or from −8 down
# [19] = RPMI8226 myeloma cell viability, profiling panel, resazurin fluorescence, basal, 24 h, PK04 Diversity Set (AID 1180); settings: higher = more signal;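 also: RPMI8826 multiple myeloma cell line at 5000 cells per well; test concentration not given here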
# [20] = target: E3 ubiquitin-protein ligase XIAP (Homo sapiens) (UniProt P98170); assay: XIAP binders, primary screen, biophysical, small-molecule microarray, fluorescence 635 nm (AID 1181); settings: small-molecule microarray binding, higher = more signal;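 also: score merges 667 nm emission and signal to noise over triplicate slides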
# E3 ubiquitin-protein ligase XIAP (Homo sapiens), sequence (P98170 whole entry, looked up): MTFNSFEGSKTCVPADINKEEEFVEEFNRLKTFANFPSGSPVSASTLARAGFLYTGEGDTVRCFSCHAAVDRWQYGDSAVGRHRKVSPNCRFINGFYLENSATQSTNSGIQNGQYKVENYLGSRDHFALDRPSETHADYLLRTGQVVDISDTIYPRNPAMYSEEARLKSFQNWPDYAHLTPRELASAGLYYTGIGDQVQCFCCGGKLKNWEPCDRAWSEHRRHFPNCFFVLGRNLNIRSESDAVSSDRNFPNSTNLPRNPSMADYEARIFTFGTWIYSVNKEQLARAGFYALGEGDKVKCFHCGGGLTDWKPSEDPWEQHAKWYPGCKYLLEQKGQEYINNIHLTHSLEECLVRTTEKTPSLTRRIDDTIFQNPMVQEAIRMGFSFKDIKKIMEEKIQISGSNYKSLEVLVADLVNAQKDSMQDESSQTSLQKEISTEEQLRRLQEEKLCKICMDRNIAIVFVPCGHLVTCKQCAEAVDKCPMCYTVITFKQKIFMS
# Dihydroorotate dehydrogenase (quinone), mitochondrial (Plasmodium falciparum (isolate 3D7)), sequence (Q08210 whole entry, looked up): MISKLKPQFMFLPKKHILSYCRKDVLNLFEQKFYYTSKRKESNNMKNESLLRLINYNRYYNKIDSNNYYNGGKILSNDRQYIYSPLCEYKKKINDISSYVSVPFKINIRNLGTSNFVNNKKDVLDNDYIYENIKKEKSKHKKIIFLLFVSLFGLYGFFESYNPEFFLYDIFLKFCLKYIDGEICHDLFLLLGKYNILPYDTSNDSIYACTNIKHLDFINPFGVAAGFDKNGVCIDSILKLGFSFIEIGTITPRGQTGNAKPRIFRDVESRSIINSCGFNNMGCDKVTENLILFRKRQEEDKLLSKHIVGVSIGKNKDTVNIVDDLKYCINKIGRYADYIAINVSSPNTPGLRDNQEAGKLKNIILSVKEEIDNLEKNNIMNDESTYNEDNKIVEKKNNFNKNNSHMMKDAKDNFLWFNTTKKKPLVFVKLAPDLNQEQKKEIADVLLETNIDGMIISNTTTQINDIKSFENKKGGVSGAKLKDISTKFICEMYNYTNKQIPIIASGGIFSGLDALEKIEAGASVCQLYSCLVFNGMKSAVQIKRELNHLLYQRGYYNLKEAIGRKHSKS
SMILES,z-score [1],z-score [2],z-score [3],z-score [4],z-score [5],z-score [6],z-score [7],z-score [8],z-score [9],z-score [10],z-score [11],z-score [12],z-score [13],composite z-score [14],z-score [15],z-score [16],z-score [17],z-score [18],z-score [19],composite z-score [20]
Cc1nc2cc(Br)ccc2c(=O)o1,0.504,0.703,0.368,0.729,0.834,1.37,0.499 (inactive),0.649,0.392,0.235 (inactive),0.817,-0.691 (inactive),0.065 (inactive),-0.442 (inactive),-0.214 (inactive),-1.08 (inactive),0.705 (inactive),1.42 (inactive),1.21,-0.0426
C=C[C@H](C)[C@@H](OC(=O)Nc1ccc(OC)cc1)c1ccc(O)c2ccccc12,-1.17,0.323,-1.54,-2.78,-4.12,-3.42,-1.19 (inactive),-1.01,-1.94,-1.12 (inactive),-1.31,-18.2 (active),-4.56 (inactive),-2.51 (inactive),0.802 (inactive),-21.8 (active),1.42 (inactive),0.525 (inactive),-2.9,-0.196
CO[C@H]1O[C@H](CO)[C@@H](OC(=O)Nc2cccc(F)c2)[C@H](OC(=O)Nc2ccccc2)[C@@H]1OC(=O)Nc1ccccc1,-1.61,0.18,-2.08,-3.43,-4.24,-0.702,-1.66 (inactive),-1.22,-1.07,-3.16 (inactive),-1.62,0.706 (inactive),-2.56 (inactive),0.127 (inactive),0.758 (inactive),0.666 (inactive),-0.002 (inactive),-0.0057 (inactive),-2.4,0.0623
COc1ccc([C@H]2OC[C@@H]3C[C@@H](Cc4ccccc4)C(=O)N32)cc1,-0.706,0.0138,0.305,-2.13,0.215,-0.478,-0.0784 (inactive),0.183,-0.0676,0.194 (inactive),-0.384,-3.32 (inactive),0.111 (inactive),-0.431 (inactive),-0.0513 (inactive),-0.64 (inactive),-0.562 (inactive),-0.873 (inactive),-0.219,-0.0337
C[N+](C)(C)CCCCNC(=O)[C@@H]1C[C@@H]2C(=O)N[C@@H](Cc3ccccc3)C(=O)N2[C@@H]1c1cccc(OCCO)c1,1.49,-0.764,0.215,0.367,0.0971,1.58,0.924 (inactive),0.219,-0.493,-0.337 (inactive),-0.278,-0.143 (inactive),0.548 (inactive),-24.9 (active),-0.226 (inactive),0.145 (inactive),0.994 (inactive),1.31 (inactive),0.0965,-0.138
CC(C)[Si](C#Cc1ccc(Oc2ccccc2)cc1)(O[Si](C#Cc1ccc(Oc2ccccc2)cc1)(C(C)C)C(C)C)C(C)C,0.271,0.587,-0.377,-1.58,-0.743,-0.683,0.733 (inactive),0.0384,-0.00729,0.162 (inactive),0.0013,1.95 (inactive),0.698 (inactive),0.936 (inactive),-0.133 (inactive),1.88 (inactive),0.879 (inactive),0.3 (inactive),0.603,-0.0009
CO[C@H]1O[C@H](CO)[C@@H](OC(=O)Nc2ccc(Oc3ccccc3)cc2)[C@H](OC(=O)Nc2ccc3c(c2)OCO3)[C@H]1OC(=O)Nc1ccc2c(c1)OCO2,-0.331,0.377,0.106,-0.789,-0.594,-0.185,2.17 (inactive),-0.583,0.818,0.104 (inactive),-0.692,0.759 (inactive),0.0487 (inactive),-0.227 (inactive),2.07 (inactive),1.11 (inactive),1.65 (inactive),0.0431 (inactive),0.404,-0.0795
CC(C)c1ccc(NN2C(C(O)c3ccc(B(O)O)cc3)C=CC3C(=O)N(c4ccccc4)C(=O)C32)cc1 (stereo not given),-1.34,-0.386,-1.28,-0.571,-0.587,-1.75,-1.56 (inactive),-0.894,0.00559,-0.212 (inactive),-1.18,0.278 (inactive),-1.2 (inactive),-0.388 (inactive),1.12 (inactive),0.728 (inactive),-0.329 (inactive),-0.543 (inactive),-0.948,-0.119
COc1ccc(CCNC(=O)[C@@H]2c3ccccc3C(=O)N(Cc3ccccc3Cl)[C@H]2c2ccc(CO)cc2)cc1,1.37,0.789,0.332,-0.897,-0.474,1.64,0.716 (inactive),-0.0929,1.42,1.22 (inactive),0.891,-0.541 (inactive),0.258 (inactive),0.0856 (inactive),0.416 (inactive),0.394 (inactive),-0.258 (inactive),-0.457 (inactive),0.883,-0.102
C=C(COC)C(=O)CC[C@@H](OC(C)=O)c1ccc(CO)o1,-0.97,0.186,0.473,-0.0988,-0.355,-0.799,0.195 (inactive),-0.548,-0.066,0.188 (inactive),-0.173,0.227 (inactive),0.145 (inactive),-3.24 (inactive),0.838 (inactive),-1.23 (inactive),-0.216 (inactive),-0.107 (inactive),0.0972,0.383
COc1ccc(C#Cc2ccc3c(c2)[C@]2(C(=O)N3)[C@H](C(=O)NC[C@H](O)c3ccccc3)[C@H]3C(=O)O[C@H](c4ccccc4)[C@H](c4ccccc4)N3[C@@H]2c2ccc(O)cc2)cc1,0.0902,-0.753,-0.0809,-3.27,-4.13,-1.93,-0.523 (inactive),-1.11,-1.57,-0.226 (inactive),-0.475,-0.26 (inactive),-2.61 (inactive),0.843 (inactive),0.971 (inactive),2.29 (inactive),0.0945 (inactive),0.51 (inactive),-3.97,0.262
CCOC(=O)C[C@H]1[C@H](OC(=O)c2ccc(C(=O)c3ccccc3)cc2)[C@@H](NC(=O)c2ccccc2)c2cc(OCCCO)ccc2N1C(=O)c1ccc2ccccc2n1,0.29,-0.356,0.74,0.294,-0.465,1,1.76 (inactive),-0.517,-0.386,-0.142 (inactive),-0.524,0.47 (inactive),-0.145 (inactive),-0.0918 (inactive),0.207 (inactive),-0.0205 (inactive),-0.674 (inactive),-0.374 (inactive),-0.0826,0.0997
COc1cc2c(cc1O)C(C1CC1)N(Cc1sc3ccccc3c1Cl)CC2 (stereo not given),-4,0.0337,-4.15,-3.32,-4.44,-3.67,-1.07 (inactive),-0.858,-0.539,-0.663 (inactive),-1.58,-18.3 (active),-0.789 (inactive),-0.931 (inactive),-1.33 (inactive),-22 (active),0.531 (inactive),-0.75 (inactive),-1.42,-0.031
CCOC(=O)C[C@H]1[C@H](OC(=O)c2cc3ccccc3oc2=O)[C@@H](NC(=O)c2ccccc2)c2cc(OCCCO)ccc2N1C(=O)c1ccc2ccccc2n1,0.282,0.785,-0.112,-0.0357,-1.08,-0.314,0.122 (inactive),-0.311,-0.0496,-0.886 (inactive),-0.359,-0.594 (inactive),-1.04 (inactive),0.542 (inactive),-0.246 (inactive),-0.5 (inactive),-0.741 (inactive),-1.2 (inactive),-1.16,-0.28
C=C(C)[C@@H]1CC=C(C(O)C2C=CC3C(=O)N(C)C(=O)C3N2Nc2ccccc2)CC1 (stereo not given in full),-0.889,-1.16,-0.651,-1.36,0.0835,-0.9,4.5 (inactive),-0.334,-0.0333,0.392 (inactive),-0.709,0.773 (inactive),-1.03 (inactive),0.849 (inactive),0.751 (inactive),1.45 (inactive),-0.683 (inactive),-0.472 (inactive),-0.581,0.0688
[N-]=[N+]=NCc1ccccc1C[C@]1(C(=O)N2CCCCC2)N=C(c2ccc(OCCCO)cc2)O[C@H]1c1ccccc1N=[N+]=[N-],-1.27,1.03,-0.454,-2.18,-3.48,0.345,-0.187 (inactive),-1.16,-1.07,-0.6 (inactive),0.297,0.264 (inactive),-2.36 (inactive),0.168 (inactive),0.426 (inactive),0.875 (inactive),0.173 (inactive),-0.446 (inactive),-2.4,-0.332
C[C@H]1C2[C@H](Cc3ccccc3)NC(=O)[C@]23C(=O)N[C@H](Cc2ccccc2)C(=O)N2CCC[C@H]2C(=O)NC/C=C\C/C=C/C3[C@@H]2O[C@]12C (stereo not given in full),1.4,0.993,0.445,0.0625,-0.0608,0.725,0.736 (inactive),-0.243,-0.634,0.559 (inactive),0.696,-1.96 (inactive),1.22 (inactive),-1.51 (inactive),1.01 (inactive),-0.835 (inactive),1.11 (inactive),-0.0988 (inactive),1.19,0.091
COC(=O)[C@@]1(Cc2ccc(OC)cc2)[C@H]2c3cc(C(=O)N4CCCC4)n(Cc4ccc(C)c(F)c4F)c3C[C@H]2CN1C(=O)c1ccccc1,0.842,0.0891,0.682,-1.59,-2.66,3.41,-0.411 (inactive),-0.735,-1.51,-0.268 (inactive),0.273,1.9 (inactive),-1.4 (inactive),0.104 (inactive),-0.843 (inactive),1.41 (inactive),0.35 (inactive),-0.237 (inactive),-1.59,0.0683
